Experimental findings from PubChem BioAssay (Tox21) are described below.

The structures appear in SMILES notation. “And” between values parts separate entries of the source, which are not always exact repeats. Equal entries are not always repeated. Inconclusive results are not listed. The source holds several records for some structures; these can differ, active in one and inactive in another. The source made the active and inactive calls. Unless noted, the call rests on the fitted dose curve; in most records, active means well fitted curve in the direction sought with a large enough effect in the repeat runs; inconclusive means weak or mixed curves; inactive means no such curve, though single readings can be large; an effect the other way counts as inactive or inconclusive.

Assay [1] in a line: qHTS assay to identify small molecule agonists of the hypoxia (HIF-1) signaling pathway (AID 1224846; active means well fitted activation curve with a large enough effect in the signal ratio in the repeat runs, not every such curve was filed as active; the % refers to the signal ratio). The procedure, abridged: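 ME-180 HRE-bla reporter cells; compounds in DMSO, 17 h at 37C; read-out beta-lactamase via CCF4-AM FRET.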
(In general: qHTS replaces the single test concentration by a dilution series.)

Assay [2] in a line: qHTS assay to identify small molecule agonists of H2AX - cell viability counter screen (AID 1224847; calls by dose curve; further: nearly all actives have a fitted effect of over 30% in size; further: potency means the concentration at half of the fitted maximal effect). The gist of the method:
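Quantitative HTS viability measurement: CHO-K1 wild-type cells in serum (10% FBS) medium, short 3 hr drug exposure at 37C with 0.76% DMSO, CellTiter-Glo luminescent detection.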

The nature of assay [3]: qHTS assay to identify small molecule antagonists of the estrogen related receptor (ERR) signaling pathway from Tox21 library (AID 1224848). Further: nearly all actives have a fitted effect of over 50% in size. Further: potency means the concentration at half of the fitted maximal effect. The gist of the method: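 Tox21 10K compounds in DMSO tested for ERR pathway antagonism in NTP's ERR cell line; 18 h, 37 C exposure; ONE-Glo luminescence.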
A short description of assay [4]: qHTS assay to identify small molecule agonists of the estrogen related receptor (ERR) signaling pathway from Tox21 library (AID 1224849; calls by dose curve; further: nearly all actives have a fitted effect of over 15% in size). The note with it: ERR reporter cell line, ONE-Glo luciferase, 18 h. The gist of the method:
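Luciferase activity in ERR pathway reporter cells served as the agonist readout; exposure lasted 18 h at 37 C, with ONE-Glo detection after 30 min at room temperature.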

Assay [5] can be described thus: qHTS RealTime-Glo MT Cell Viability Assay in HepG2 cells - 24 hour (AID 1224867). Further: nearly all actives have a fitted effect of over 50% in size. The gist of the method:
(§1)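 Viability was tracked continuously by NanoLuc luminescence from prosubstrate reduced by living HepG2 cells, at successive time points over 40 h of compound exposure. Cells with reagent were preincubated 5 h at 37 °C before compound addition.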

Assay [6] in a line: qHTS RealTime-Glo MT Cell Viability Assay in HEK293 cells - 32 hour (AID 1224868). Further: nearly all actives have a fitted effect of over 50% in size. Further: potency means the concentration at half of the fitted maximal effect. The gist of the method:
(§2)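 Viability tracked continuously by luminescence as live cells reduce a prosubstrate for NanoLuc; HEK293 cells preincubated 5 h, compound-treated at 37 C, and read at 0, 8, 16, 24, 32 and 40 h.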

A short description of assay [7]: A CellTox Green Cytotoxicity Assay to monitor cytotoxicity in HEK293 cells - 0 hour (AID 1224869). Further: nearly all actives have a fitted effect of over 50% in size. The gist of the method: (§3)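 Real-time, in one plate: 600 HEK293 cells/well with dead-cell DNA dye, pinned compound after 5 h, 37 C incubation over 40 h; viable cells give no appreciable fluorescence.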
The nature of assay [8]: qHTS RealTime-Glo MT Cell Viability Assay in HepG2 cells - 40 hour (AID 1224870). Further: nearly all actives have a fitted effect of over 50% in size. The gist of the method:
(§4)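 HepG2 cells mixed with RealTime-Glo MT reagents (NanoLuc plus cell-permeant prosubstrate) were seeded at 600 cells/well, incubated 5 h at 37 C/5% CO2, then pinned with compounds in DMSO; nonlytic luminescence tracked viability during 40 h treatment.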

A short description of assay [9]: A CellTox Green Cytotoxicity Assay to monitor cytotoxicity in HEK293 cells - 40 hour (AID 1224871). Further: nearly all actives have a fitted effect of over 45% in size. Further: potency means the concentration at half of the fitted maximal effect. The procedure, abridged:
as §3

The nature of assay [10]: qHTS RealTime-Glo MT Cell Viability Assay in HEK293 cells - 16 hour (AID 1224872). Further: nearly all actives have a fitted effect of over 50% in size. Further: potency means the concentration at half of the fitted maximal effect. The gist of the method:
as §2

Assay [11] is described as follows: qHTS RealTime-Glo MT Cell Viability Assay in HEK293 cells - 40 hour (AID 1224874). Further: nearly all actives have a fitted effect of over 50% in size. Further: potency means the concentration at half of the fitted maximal effect. Conditions: RealTime-Glo luminescence; max response: stronger effect = lower value. The gist of the method: (§5)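 Kinetic, non-lysing viability readout. Seed HEK293 (600/well) with reagent, incubate 5 h at 37 C/5% CO2, pin 23 nL compound in DMSO, incubate at 37 C, read luminescence at 0, 8, 16, 24, 32, 40 h.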

A short description of assay [12]: A CellTox Green Cytotoxicity Assay to monitor cytotoxicity in HepG2 cells - 16 hour (AID 1224876). Further: nearly all actives have a fitted effect of over 45% in size. Further: potency means the concentration at half of the fitted maximal effect. The procedure, abridged: (§6)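 Cytotoxicity was tracked as dead-cell DNA fluorescence in HepG2 cells treated with test compounds at 37 C; each time-point value comes from one kinetic series spanning 0, 8, 16, 24, 32 and 40 h.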
Assay [13] is described as follows: qHTS RealTime-Glo MT Cell Viability Assay in HepG2 cells - 32 hour (AID 1224877). Further: nearly all actives have a fitted effect of over 55% in size. Further: potency means the concentration at half of the fitted maximal effect. The procedure, abridged:
as §1

A short description of assay [14]: A CellTox Green Cytotoxicity Assay to monitor cytotoxicity in HepG2 cells - 24 hour (AID 1224878). Further: nearly all actives have a fitted effect of over 45% in size. Further: potency means the concentration at half of the fitted maximal effect. The gist of the method: as §6
Assay [15] can be described thus: A CellTox Green Cytotoxicity Assay to monitor cytotoxicity in HepG2 cells - 40 hour (AID 1224879). Further: nearly all actives have a fitted effect of over 40% in size. Further: potency means the concentration at half of the fitted maximal effect. The procedure, abridged: as §6
A short description of assay [16]: qHTS RealTime-Glo MT Cell Viability Assay in HEK293 cells - 0 hour (AID 1224880). Further: top concentration of the series differs between compounds; nearly all actives have a fitted effect of over 45% in size. The gist of the method:
as §5

Assay [17] is described as follows: A CellTox Green Cytotoxicity Assay to monitor cytotoxicity in HEK293 cells - 32 hour (AID 1224881). Further: nearly all actives have a fitted effect of over 40% in size. Further: potency means the concentration at half of the fitted maximal effect. The procedure, abridged: as §3
Assay [18] is described as follows: qHTS assay to identify small molecule agonists of H2AX (AID 1224845; active means well fitted activation curve with a large enough effect in the signal ratio in the repeat runs, not every such curve was filed as active; the % refers to the signal ratio; further: potency means the concentration at half of the fitted maximal effect). The procedure, abridged:
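Wild-type CHO-K1 cells plated overnight, then exposed 3 hr at 37C to compounds at 15 concentrations (0.76% DMSO). Lysed, then HTRF anti-pH2AX(S139)-cryptate/anti-H2AX-d2 detection after 24 hr at room temperature; emissions 665 and 620 nm.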

Assay [19] can be described thus: qHTS RealTime-Glo MT Cell Viability Assay in HepG2 cells - 8 hour (AID 1224873). Further: nearly all actives have a fitted effect of over 55% in size. The gist of the method: as §4
Assay [20] can be described thus: A CellTox Green Cytotoxicity Assay to monitor cytotoxicity in HEK293 cells - 24 hour (AID 1224875). Further: nearly all actives have a fitted effect of over 45% in size. The procedure, abridged:
as §3
On the % scale 0 is the no-effect control and ±100 the full control effect.

On to `O=C(c1ccccc1)c1ccc(O)c(O)c1O`, for which the result in [1] was inactive. Moreover, the Potency entry in [2], in assay [3], in assay [5], in assay [6], in assay [7] and in assay [8] was “inactive” each time. The Potency entry in [9], in assay [10], in [12], in [13], in assay [14] and in assay [15] was “inactive” in each case. Also, the Potency result in assay [16] and in assay [17] was “inactive” in each case. The activity change, positive = activation in assay [4] (at 92.4 µM (top of the series)) was -7.85% (inactive) and -0.637% (inactive). Besides, in [11], the max response was -18.4% (inactive).
`NC(=O)NC(N)=O`: the Potency result in assay [18], in assay [2], in assay [5], in [6], in [7] and in assay [8] was “inactive” throughout. Further, the Potency entry in assay [9], in assay [12], in assay [13], in assay [14], in [15] and in assay [16] was “inactive” throughout. Moreover, the Potency entry in [17] was “inactive”. Further, in [1], the compound was classed as inactive. In addition, the max response in [11] is 1.11% (inactive) and 4.69% (inactive).
On to `Cc1ccc([N+](=O)[O-])cc1N`, for which the Potency result in assay [18], in [2], in assay [5], in [6], in assay [7] and in assay [8] was “inactive” throughout. The Potency result in [9], in [19], in assay [12], in assay [13], in assay [14] and in [15] was “inactive” in each case. The Potency result in assay [16] and in [17] was “inactive” in each case. For the same compound, the compound was classed as inactive in [1]. For the same compound, the max response in assay [11] was 10.1% (inactive) and 0.36% (inactive).
For `CC(CN1c2ccccc2Sc2ccccc21)N(C)C` (stereo unspecified), the Potency entry in assay [18], in [7], in [8], in [19] and in [16] was “inactive” in each case. The Potency in [3] was 61.8 µM (active) and 68.6 µM (active) and inactive; in [6], 39.3 µM (active) and 43.6 µM (active) and 6.01 µM (active); in assay [9], 54.9 µM (active) and inactive; in assay [10], 39.3 µM (active) and 30.9 µM (active); in assay [11], 39.3 µM (active) and 43.6 µM (active) and 6.01 µM (active); in assay [12] it was “inactive and 43.6 µM (active)”. Besides, the Potency entry in assay [13] is “inactive and 49 µM (active)”; in assay [14], 49 µM (active) and 23.9 µM (active); in assay [15], 55.5 µM (active) and 49 µM (active) and 23.9 µM (active); in assay [17], 54.9 µM (active) and inactive. The activity change, positive = activation is -5.06% (inactive) in [4] (at 42.5 µM (top of the series)); -81.8% (inactive) and -69.4% (inactive) in [4] (at 92.4 µM (top of the series)).
On to `c1cnc2c(c1)ccc1cccnc12`, for which the Potency in assay [18] is 6.35 µM (active); in assay [2], 80.8 µM (active) and inactive; in [3] it was 1.23 µM (active) and 1.09 µM (active) and 1.54 µM (active); in assay [6], 3.5 µM (active) and 7.76 µM (active); in assay [9], 49.4 µM (active) and 43.6 µM (active) and inactive; in assay [11], 3.12 µM (active) and 7.76 µM (active) and 6.92 µM (active). The Potency in assay [15] was 44.1 µM (active) and inactive. Further, the activity change, positive = activation in assay [4] (at 92.4 µM (top of the series)) is -72.1% (inactive) and -45.5% (inactive) and -63.4% (inactive). The Potency result in [5], in [7], in assay [8], in [20], in assay [12] and in [13] was “inactive” throughout. Further, the Potency result in [14], in [16] and in assay [17] was “inactive” in each case.
As to `CN1Cc2c(N)cccc2C(c2ccccc2)C1` (stereo unspecified), the Potency entry in assay [18], in assay [2], in assay [5], in [6], in assay [7] and in assay [8] was “inactive” each time. Further, the Potency entry in [9], in assay [10], in [19], in [20], in assay [12] and in [13] was “inactive” throughout. In addition, the Potency result in [14], in assay [15], in assay [16] and in assay [17] was “inactive” throughout. The max response in assay [11] was -23.8% (inactive) and -3.82% (inactive).
With `Cc1nnc(NS(=O)(=O)c2ccc(N)cc2)s1`, the Potency entry in assay [18], in [2], in assay [5], in [6], in assay [7] and in [8] was “inactive” in each case. Further, the Potency result in [9], in [10], in assay [19], in assay [20], in [12] and in [13] was “inactive” throughout. Besides, the Potency entry in [14], in assay [15], in assay [16] and in assay [17] was “inactive” in each case. For the same compound, the max response in assay [11] is -1.44% (inactive) and 9.25% (inactive).
